In PubChem BioAssay:
Active and inactive are the calls of the source. The rule behind the calls is not given here.

assay: kinase inhibitors against Plasmodium liver-stage infection, cell-based, known kinase inhibitor set, luminescence, hepatoma host viability (AID 624392); conditions: Plasmodium liver stage in hepatoma cells, luciferase luminescence, concentration not given here; liver cell % of control: measured here: host liver cell viability; parasite % of control: stronger effect = lower value;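 note: infected cells incubated roughly two days before readout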

| Compound | parasite % of control | liver cell % of control [%] |
| --- | --- | --- |
| Cc1cccc(Nc2ncc(-c3ccccc3)o2)c1 | 180% (inactive) | 79.5 |
| NC(=O)c1cccc(Nc2nccc(Nc3cccc4[nH]ncc34)n2)c1 | 429% (inactive) | 75 |
| CS(=O)(=O)CCNCc1ccoc1-c1ccc2ncnc(Nc3ccc(OCc4ccccc4)cc3)c2c1 | 112% (inactive) | 97.4 |
| NC(=O)c1cc(-c2ccc(F)cc2)cc(-c2ccncc2)c1N | 93.1% (inactive) | 110 |
| CCS(=O)(=O)c1ccc(OC)c(Nc2ncc(-c3cccc(C(C)=O)c3)o2)c1 | 48.2% (inactive) | 169 |
| COc1cc2ncn(-c3cc(OCc4ccccc4Cl)c(C(N)=O)s3)c2cc1OC | 37.4% (inactive) | 147 |
| COc1cccc(-n2ncc3c(N/N=C/c4ccc(S(C)(=O)=O)cc4)ncnc32)c1 | 26.1% (inactive) | 107 |
| Nc1nonc1-c1nc2cnccc2n1C1CC1 | 247% (inactive) | 86.3 |
| NC(=O)c1sc(-n2cnc3ccccc32)cc1OCc1ccccc1Br | 256% (inactive) | 77.6 |
| COC(=O)Nc1nc2ccc(Sc3ccc(NC(=O)Nc4cc(C(F)(F)F)ccc4F)cc3)cc2[nH]1 | 195% (inactive) | 136 |
| COc1cc2ncn(-c3cc(OCCc4ccccc4)c(C(N)=O)s3)c2cc1OC | 71.4% (inactive) | 140 |
| COc1cccc(Nc2nccc(-c3cnn4ncccc34)n2)c1 | 13.4% (inactive) | 85.6 |
| CS(=O)(=O)CCNCc1coc(-c2ccc3ncnc(Nc4ccc(OCc5ccccc5)cc4)c3c2)c1 | 176% (inactive) | 87.7 |
| NC(=O)Cc1ccccc1Oc1nccc(-c2c(-c3ccc(F)cc3)ncn2C2CCNCC2)n1 | 160% (inactive) | 110 |
| O=C(Nc1ccc(Oc2ccc3nc(NC(=O)c4ccco4)[nH]c3c2)cc1)Nc1cc(C(F)(F)F)ccc1F | 37.4% (inactive) | 140 |
